# Compound activity as filed in PubChem.
# APOBEC3G inh – APOBEC3G DNA deaminase inhibitors, primary screen, biochemical, fluorescence, single-stranded DNA substrate, uHTS | DNA dC->dU-editing enzyme APOBEC-3G (Homo sapiens), Q9HC16 | recombinant A3G, ssDNA deamination FAM/TAMRA fluorescence | inhibition, % at 20 µM | 0.28% of 330,000 active | AID 493012, 2011;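 active = inhibition of at least 40% at 20 µM, with no more than 30% in the related APOBEC3A deaminase screen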;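 also: plate controls were DMSO wells with A3G for no effect and wells lacking A3G enzyme for full effect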
# PfG6PD inh – PfG6PD enzyme inhibitors, primary screen, biochemical, fluorescence intensity, uHTS; glucose-6-phosphate dehydrogenase-6-phosphogluconolactonase (Plasmodium falciparum 3D7); PfGluPho enzyme, NADPH resazurin-diaphorase fluorescence; inhibition, % at 20 µM; 0.78% of 350,000 active;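 active = inhibition reaching at least a set limit at 20 µM in the primary screen, cut at about 59% in these data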;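 also: 0% = DMSO wells with substrate and 100% = DMSO wells lacking glucose-6-phosphate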
# Neddylation inh – inhibitors of cullin neddylation, primary screen, biochemical, TR-FRET, uHTS, NAE and Ubc12. AID 651699, 2012. inhibition, % at 25 µM. 0.58% of 360,000 active; in the data active = inhibition above about 36%
# APOBEC3A inh – APOBEC3A ssDNA deaminase inhibitors, primary screen, selectivity assay for APOBEC3G inhibitor project, biochemical, FAM/TAMRA oligo cleavage fluorescence | DNA dC->dU-editing enzyme APOBEC-3A (Homo sapiens), P31941 | recombinant A3A, FAM/TAMRA ssDNA deamination fluorescence | inhibition, % at 20 µM | 0.41% of 330,000 active | AID 493011, 2011;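 active = at least 40% inhibition at 20 µM here, with at most 30% in a related deaminase screen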;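 also: plate controls were A3A with DMSO for no effect and wells lacking A3A enzyme for full effect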
# NPR1 activator – GC-A stimulated cGMP production enhancers – HEK293 GC-A cells, cGMP TR-FRET, EC30 ANP, primary screen; 0% at EC30 ANP, 100% saturating ANP; activation, % at 10 µM; 0.14% of 370,000 active; in the data active = activation above about 40%
# Target sequence (P16066 whole entry, looked up): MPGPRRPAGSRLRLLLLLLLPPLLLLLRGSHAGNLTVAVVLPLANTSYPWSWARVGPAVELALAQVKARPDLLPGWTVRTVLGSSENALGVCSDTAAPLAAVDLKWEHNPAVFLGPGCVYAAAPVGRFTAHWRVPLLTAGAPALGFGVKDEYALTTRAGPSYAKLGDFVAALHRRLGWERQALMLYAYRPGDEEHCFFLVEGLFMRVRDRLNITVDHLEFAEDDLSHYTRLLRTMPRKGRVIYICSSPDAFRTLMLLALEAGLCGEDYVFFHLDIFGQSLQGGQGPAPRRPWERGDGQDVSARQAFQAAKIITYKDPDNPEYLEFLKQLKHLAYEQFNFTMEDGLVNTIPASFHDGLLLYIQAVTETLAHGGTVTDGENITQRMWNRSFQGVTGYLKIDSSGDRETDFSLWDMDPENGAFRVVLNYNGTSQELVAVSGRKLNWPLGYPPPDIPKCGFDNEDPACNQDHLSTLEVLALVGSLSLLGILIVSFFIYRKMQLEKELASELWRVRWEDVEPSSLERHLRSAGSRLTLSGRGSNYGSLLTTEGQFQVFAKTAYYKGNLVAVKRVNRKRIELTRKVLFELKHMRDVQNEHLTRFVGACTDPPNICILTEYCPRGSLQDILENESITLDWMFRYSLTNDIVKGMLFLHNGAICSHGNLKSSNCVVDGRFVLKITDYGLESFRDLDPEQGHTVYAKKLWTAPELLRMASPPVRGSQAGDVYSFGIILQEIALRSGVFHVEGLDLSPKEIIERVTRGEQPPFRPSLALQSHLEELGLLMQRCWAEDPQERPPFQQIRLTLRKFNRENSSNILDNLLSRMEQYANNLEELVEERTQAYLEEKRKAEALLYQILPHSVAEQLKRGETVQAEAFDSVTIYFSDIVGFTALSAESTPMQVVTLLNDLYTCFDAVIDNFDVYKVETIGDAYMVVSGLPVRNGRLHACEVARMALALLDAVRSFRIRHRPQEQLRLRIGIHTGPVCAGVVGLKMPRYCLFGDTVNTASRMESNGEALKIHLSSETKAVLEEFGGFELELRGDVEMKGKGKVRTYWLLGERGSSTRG
# GC-B act – human GC-B receptor activators, primary screen, HEK293 GC-B cells, cGMP TR-FRET, EC30 CNP. 0% at EC30 CNP, 100% saturating CNP. activation, % at 10 µM. 0.11% of 370,000 active. AID 1920062, 2024;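 active = activation at 10 µM reaching about 35% in either raw or pattern-adjusted values, limit read from the data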
# Neddyl conf – blockade of NEDD8 conjugation to cullin – biochemical, TR-FRET, single concentration, confirmation. shares compounds with Neddylation inh. TR-FRET cullin neddylation biochemical assay. calls only at 25 µM. 13% of 1,800 active. AID 652217, 2013; in the data active = inhibition above about 40%;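 also: neddylation substrate is the cullin 1 ring ligase complex with SKP2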
# * marks the source's active call; other numbers are inactive results; i = inactive; nt = no result given; + = active, no number. In the library only some 2% were active in any assay of this set; here they are far more common.
SMILES,APOBEC3G inh,PfG6PD inh,Neddylation inh,APOBEC3A inh,NPR1 activator,GC-B act,Neddyl conf
CCCn1c(SCC(=O)N2N=C3/C(=C/c4ccc(OC)cc4)CCCC3C2c2ccc(OC)cc2)n[nH]c1=O (stereo unspecified),-3,22,47*,0,-5,-11,i
Clc1ccc(-n2c(SCc3cccc4ccccc34)nnc2-c2ccccc2)cc1,nt,nt,nt,nt,-17,-17,nt
Cc1cccc(-c2cccc3c4c([nH]c23)[C@@H]2C[C@H](N(C)C(=O)NC3CCCCC3)[C@H]([C@H](C)O)CN2CC4)c1,nt,nt,nt,nt,-5,-1,nt
O=C(Nc1cccc2nsnc12)c1ccc2c(c1)OCO2,2,-5,45*,1,2,1,+
C=CCOC(=O)C1=C(C)N=c2sc(=C3C(=O)N(CC(=O)O)c4ccccc43)c(=O)n2C1c1ccc(OC)cc1 (stereo unspecified),nt,nt,nt,nt,-6,9,nt
CCN(CC)c1cc(C)c2cc(NC(=O)CNC(C)=O)ccc2n1,-2,3,43*,-2,11,-4,+
COc1ccc2nc(NC(=O)c3c(C)noc3C)sc2c1,-9,8,33*,0,1,3,i
O=c1c2ccccc2[nH]n1[C@@H](Cc1ccccc1)Cn1cc(-c2ccc(-c3ccccc3)cc2)nn1,nt,nt,nt,nt,2,-2,nt
Cc1occc1-c1n[nH]c(=S)n1C,9,3,-1,-4,1,1,nt
O=C(COc1ccc(Cl)cc1Cl)N/N=C/c1cccnc1,-10,-1,-17,-5,3,0,nt
COCc1ccc(CN2CCc3c([nH]c4ccccc34)C2CC(C)C)o1 (stereo unspecified),-4,0,40*,-1,-5,-4,i
Cc1ccccc1C(=O)N[C@H](C(=O)N1CCC[C@H]1C(=O)NCc1ccccc1)c1ccccc1,nt,nt,nt,nt,-3,2,nt
Nc1cc(S(=O)(=O)Nc2ccccc2Cl)ccc1N1CCCC1,-3,4,0,-3,-1,-4,nt
Cc1[nH]c2ccccc2c1/C=N/NC(=O)c1cc(-c2cccs2)[nH]n1,-4,8,45*,-1,2,0,i
CCCC1CCC2(CC1)CCC2OC(=S)NCc1cccc(F)c1 (stereo unspecified),nt,nt,nt,nt,-2,3,nt
Cc1ccc(-n2c(SCC(=O)c3ccc(F)cc3)nnc2-c2cccnc2)cc1,nt,nt,nt,nt,-2,7,nt
COC(=O)[C@]12C[C@H](CC(=O)N3CCCC3)C(=O)N(Cc3ccc4c(c3)OCO4)C1=C[C@H](C(C)C)O[C@@H]2C1CC1,nt,nt,nt,nt,-9,-8,nt
O=[N+]([O-])c1ccc(C[n+]2cccc3ccc4cccnc4c32)cc1,2,7,-33,16,8,3,nt
COc1ccc(-c2cc(C(=O)OCC(=O)N3CCCCC3)c3ccccc3n2)cc1OC,-1,15,45*,1,7,5,i
Cc1ccc(-c2c(C#N)c(N)nc3c2CCCC3)o1,-6,-12,45*,0,3,-7,i
COc1cc(Br)cc(/C=C/c2ccc3cccc(O)c3n2)c1O,-4,25,-6,-2,-1,-4,nt
CCC1(c2ccccc2)NC(=O)N(CC(=O)Nc2ccccc2N2CCCC2)C1=O (stereo unspecified),-12,-12,-2,-6,3,4,nt
CSc1nc2n(n1)C(c1cccs1)C1=C(CCCC1=O)N2 (stereo unspecified),-2,7,42*,3,-14,-9,i
Cc1cc(C)nc(NC(=O)/C=C/c2ccccc2Cl)n1,-4,1,-12,1,-4,-4,nt
COc1ccc(S(=O)(=O)Nc2ccccc2C(=O)NCc2ccco2)cc1,-4,-33,40*,-3,0,5,+
SMILES,APOBEC3G inh,PfG6PD inh,Neddylation inh,APOBEC3A inh,NPR1 activator,GC-B act,Neddyl conf
CCCCN(C)C1=Nc2cccc3cccc1c23,16,10,39*,31,6,-4,i
Cn1c(=O)c2[nH]c(=S)n(Cc3ccccc3)c2n(C)c1=O,nt,51,3,nt,-1,-6,nt
Cc1ccsc1C=Nn1c(-c2n[nH]c3c2CCC3)n[nH]c1=S,nt,nt,nt,nt,-1,-7,nt
CN1CCCCc2c1nc1c(c2N)CCCC1,-5,-3,39*,-6,1,-1,i
CCCCCC[C@H](CC)CN(C(=O)Oc1ccccc1)c1ccccc1,nt,nt,nt,nt,1,-4,nt
COc1cc(/C=C/C(=O)NCc2ccccn2)cc(OC)c1OC,-2,-8,44*,-1,3,-2,i
COC(=O)[C@]12C[C@H](CC(=O)N3CCCCC3)C(=O)N(Cc3cccc4ccccc34)C1=C[C@H](C1CCCC1)O[C@@H]2C,nt,nt,nt,nt,-12,-11,nt
CCCCCCC(=O)N(O)C1CC(=O)N(c2ccc(Cl)cc2)C1=O (stereo unspecified),41*,14,-7,-5,15,-8,nt
CSc1ccc(/C=N/n2nnnc2N)cc1,-4,9,44*,0,0,0,+
CCOc1ccc(C2=Nc3ccccc3C(c3ccc(N4CCOCC4)cc3)=NN2)cc1,-2,1,40*,0,-1,-7,i
CC(=O)N1CCN(C(=S)c2ccc(-c3ccc(Cl)cc3)o2)CC1,5,62*,-15,-2,43*,48*,nt
O=C(NCCc1ccc(F)cc1)c1cc2ccccn2n1,nt,nt,nt,nt,0,2,nt
Fc1ccc(-c2cc(C(F)(F)F)n3ncnc3n2)cc1,-3,-1,47*,1,-4,4,nt
COc1ccc2c(c1)CNC2CS(=O)(=O)NCc1ccc(F)cc1 (stereo unspecified),nt,nt,nt,nt,-4,2,nt
CCCCCN1CCCCC(NC(=O)c2ccc3ccccc3c2)C1=O (stereo unspecified),nt,nt,nt,nt,1,-6,nt
